Measured values taken from PubChem BioAssay (NCATS).
“And” between values parts separate entries of the source, which are not always exact repeats. Identical values can stand only once. Records with an inconclusive call do not appear. The source made the active and inactive calls. Calls follow the shape of the dose curve; as a rule, active = well fitted curve in the direction sought with a large enough effect; inconclusive = small, poorly fitted or top-dose-only effect, or another doubt; inactive = no such curve, though single readings can be large; an effect the other way counts as inactive or inconclusive.

Tests used:
[1] = biological target: Arylsulfatase A (Homo sapiens) (UniProt P15289); test: qHTS screen for enhancers of Arylsulfatase A (ASA1): LOPAC Validation Assay (AID 720538)
Outline: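 Cell-based enhancement test: residual ASA activity in SV40-transformed I179S patient fibroblasts is measured by pNCS turnover (0.5mM final, 14h, room temperature) following 48h compound incubation; higher fluorescence indicates activation.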

[2] = qHTS for compounds that reverse cellular toxicity of Amyloid beta (A-beta) peptide in yeast: LOPAC Validation Assay (AID 720559);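 also: plate controls were DMSO for no effect and equimolar ferric chloride plus clioquinol rescue for full effect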
Outline: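 Here, A-beta-toxic yeast grow with test compounds at 30 C for 48 hr before optical density at 600 nm is recorded; data are normalized against DMSO and the FeCl3-clioquinol control.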

[3] = qHTS for Activators of Parkin Expression: LOPAC Validation Assay (NLuc Reporter) (AID 720572; also: potency is read from the fitted curve at half-maximal effect)
Outline: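 Compound effects on Parkin promoter activity were measured as NanoLuc luminescence after 24 h at 37 C. The neuronal reporter line also carried FLuc, which was read first. LOPAC compounds were tested at 7 concentrations, with normalization to DMSO (0%) and positive control (100%).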

[4] = qHTS for Activators of Parkin Expression: LOPAC Validation Assay (FLuc Reporter) (AID 720573)
Outline: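 Readout is FLuc luminescence from neuronal reporter cells (Parkin promoter, FLuc plus NLuc) after 24 h compound exposure in dose response. Values normalized to neutral DMSO and positive-control compounds.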

[5] = biological target: T1, Hexokinase-4 (Homo sapiens) + Glucokinase regulatory protein (Homo sapiens) (UniProt P35557+Q14397); test: qHTS assay for inhibitors of recombinant human GCK-GKRP interaction: Diaphorase-coupled assay (AID 743205)
Outline: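 Signal derives from resorufin generated by diaphorase, linked to GCK turnover of glucose (5 mM) and ATP (0.4 mM). Enzyme complex was added after a 20-minute compound preincubation and monitored for 30 minutes.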

[6] = biological target: T1, Hexokinase-4 (Homo sapiens) + Glucokinase regulatory protein (Homo sapiens); test: qHTS assay for inhibitors of recombinant human GCK-GKRP interaction: ADP-Glo assay (AID 743206);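 also: plate controls were DMSO plus enzyme for no effect and no enzyme for full effect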
Outline: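 Pin-transferred compounds meet a 15 nM GST-GCK/15 nM FLAG-GKRP/2 uM S6P mix (dispense concentrations). ATP is then added to 0.4 mM final with 5 mM glucose, and the reaction runs 60 min at room temperature. ADP is quantified luminescently.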

[7] = biological target: T1, Hexokinase-4 (Homo sapiens) + Glucokinase regulatory protein (Homo sapiens); test: qHTS assay for inhibitors of recombinant human GCK-GKRP interaction: HTRF assay (AID 743207);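 also: 0% = DMSO with GCK present and -100% = DMSO wells lacking GCK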
Outline: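 Titration screening format: recombinant GST-GCK and FLAG-GKRP at 5 nM, S6P at 2 uM, labelled anti-tag antibodies, 60 min at RT, dual-wavelength HTRF readout.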

[8] = qHTS Assay for Identifying Gametocytocidal Compounds (AID 743244);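 also: % is scaled to controls: 0 for no effect and ±100 for the full control effect; actives lower the fluorescent signal which means gametocytes are killed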; conditions: P. falciparum 3D7 stage III-V gametocytes, alamarBlue, 72 h; max response: stronger effect = lower value
Outline: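 A resazurin-based viability read-out was applied to mature P. falciparum gametocytes: 72 h compound treatment, then 24 h dye incubation, with falling fluorescence signalling gametocytocidal effect.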

T1 sequence (P35557 whole entry, looked up): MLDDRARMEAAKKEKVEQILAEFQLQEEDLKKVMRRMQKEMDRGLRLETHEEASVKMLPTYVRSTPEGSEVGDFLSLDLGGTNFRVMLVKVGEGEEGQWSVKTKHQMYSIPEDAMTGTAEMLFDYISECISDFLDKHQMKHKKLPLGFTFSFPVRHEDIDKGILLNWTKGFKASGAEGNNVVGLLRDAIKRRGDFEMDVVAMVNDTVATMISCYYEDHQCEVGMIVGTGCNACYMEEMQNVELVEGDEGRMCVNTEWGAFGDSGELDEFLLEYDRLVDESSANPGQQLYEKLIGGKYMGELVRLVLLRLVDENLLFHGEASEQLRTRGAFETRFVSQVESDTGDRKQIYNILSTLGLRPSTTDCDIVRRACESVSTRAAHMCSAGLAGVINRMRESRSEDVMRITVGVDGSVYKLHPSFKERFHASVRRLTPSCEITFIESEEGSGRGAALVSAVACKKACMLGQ
T1 sequence (Q14397 whole entry, looked up): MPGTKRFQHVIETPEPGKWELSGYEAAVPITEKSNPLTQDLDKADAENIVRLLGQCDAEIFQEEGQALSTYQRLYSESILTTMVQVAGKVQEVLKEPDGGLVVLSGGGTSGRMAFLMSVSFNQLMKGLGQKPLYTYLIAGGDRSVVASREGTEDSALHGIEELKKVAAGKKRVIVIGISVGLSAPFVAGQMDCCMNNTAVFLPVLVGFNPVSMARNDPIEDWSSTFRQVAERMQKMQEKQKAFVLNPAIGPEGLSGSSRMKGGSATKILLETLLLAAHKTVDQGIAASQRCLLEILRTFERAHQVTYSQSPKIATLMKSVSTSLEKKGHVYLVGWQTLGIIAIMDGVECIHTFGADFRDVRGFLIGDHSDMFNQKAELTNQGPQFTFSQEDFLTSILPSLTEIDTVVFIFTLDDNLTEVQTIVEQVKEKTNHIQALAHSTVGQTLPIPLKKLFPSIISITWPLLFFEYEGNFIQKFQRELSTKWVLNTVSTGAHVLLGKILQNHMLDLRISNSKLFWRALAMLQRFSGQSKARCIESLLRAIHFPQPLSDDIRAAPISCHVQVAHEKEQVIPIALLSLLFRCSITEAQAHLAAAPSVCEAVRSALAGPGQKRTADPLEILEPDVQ
Sequence of Arylsulfatase A (Homo sapiens) (P15289 whole entry, looked up): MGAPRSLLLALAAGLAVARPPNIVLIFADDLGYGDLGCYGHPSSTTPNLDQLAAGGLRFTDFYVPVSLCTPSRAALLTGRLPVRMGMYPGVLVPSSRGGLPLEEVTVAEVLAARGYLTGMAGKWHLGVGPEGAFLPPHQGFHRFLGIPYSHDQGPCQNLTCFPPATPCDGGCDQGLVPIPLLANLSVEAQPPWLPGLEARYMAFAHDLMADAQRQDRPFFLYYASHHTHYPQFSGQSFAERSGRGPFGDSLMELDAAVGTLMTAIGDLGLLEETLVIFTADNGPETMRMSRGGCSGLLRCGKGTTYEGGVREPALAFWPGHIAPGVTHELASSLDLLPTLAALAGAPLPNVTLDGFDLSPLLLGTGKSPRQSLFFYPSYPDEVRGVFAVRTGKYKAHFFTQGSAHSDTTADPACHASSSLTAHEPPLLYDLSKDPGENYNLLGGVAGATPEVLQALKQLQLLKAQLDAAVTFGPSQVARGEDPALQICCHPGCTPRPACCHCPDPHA

CC(N=C(NC#N)Nc1ccncc1)C(C)(C)C (stereo unspecified)
inactive: Potency [1] | outcome [2] | Potency [3] | outcome [4] | outcome [5] | outcome [6] | Potency [7] | max response [8] 14.1% and -10.9%

Cc1scc2c1N(C(=O)CN1CCN(C)CC1)c1ccccc1NC2=O
inactive: Potency [1] | outcome [2] | Potency [3] | outcome [4] | outcome [5] | outcome [6] | Potency [7] | max response [8] 11.1% and 13%

CCCCCN(CCCCC)C(=O)C(CCC(=O)O)NC(=O)c1ccc(Cl)c(Cl)c1 (stereo unspecified)
inactive: Potency [1] | outcome [2] | Potency [3] | outcome [4] | outcome [5] | outcome [6] | Potency [7] | max response [8] 10.8% and 16.9%

CCc1cccc(N(C)C(N)=Nc2cccc3ccccc23)c1
inactive: Potency [1] | outcome [2] | Potency [3] | outcome [4] | outcome [5] | outcome [6] | Potency [7] | max response [8] -2.27% and 4.9%

CCN(CC)CC(=O)Nc1c(C)cccc1C
inactive: Potency [1] | outcome [2] | Potency [3] | outcome [4] | outcome [5] | outcome [6] | Potency [7] | max response [8] 0.639% and 6.44%

NS(=O)(=O)c1cc2c(cc1Cl)NC(C1CC3C=CC1C3)NS2(=O)=O (stereo unspecified)
inactive: Potency [1] | outcome [2] | Potency [3] | outcome [4] | outcome [5] | outcome [6] | Potency [7] | max response [8] -0.791% and -20.2%

CCCN1C[C@H](CSC)C[C@@H]2c3cccc4[nH]cc(c34)C[C@H]21
inactive: Potency [1] | outcome [2] | Potency [3] | outcome [4] | outcome [5] | outcome [6] | Potency [7] | max response [8] 27.1%

CCOC(=O)C1=C(C)NC(C)=C(C(=O)OC)C1c1cccc([N+](=O)[O-])c1 (stereo unspecified)
inactive: Potency [1] | outcome [2] | outcome [4] | outcome [5] | outcome [6] | Potency [7] | max response [8] 5.7%
active: Potency [3] 1460 nM

O=C(O)CP(=O)(O)O
inactive: Potency [1] | outcome [2] | Potency [3] | outcome [4] | outcome [5] | outcome [6] | Potency [7] | max response [8] -7.11% and 18.5%

CCOC(=O)C1=C(C)NC(C)=C(C(=O)OC)C1c1cccc(Cl)c1Cl (stereo unspecified)
inactive: Potency [1] | outcome [2] | outcome [4] | outcome [5] | outcome [6] | Potency [7] | max response [8] 21.2% and 4.35%
active: Potency [3] 2590 nM

CCNC(=O)N1CCN(CCCC(c2ccc(F)cc2)c2ccc(F)cc2)CC1
inactive: Potency [1] | outcome [2] | Potency [3] | outcome [4] | outcome [5] | outcome [6] | Potency [7] | max response [8] -23% and -10.4%

COc1ccc([C@@H]2Sc3ccccc3N(CCN(C)C)C(=O)[C@@H]2OC(C)=O)cc1
inactive: Potency [1] | outcome [2] | Potency [3] | outcome [4] | outcome [5] | outcome [6] | Potency [7] | max response [8] -3.45%

FC(F)(F)c1ccccc1-n1ccnc1
inactive: Potency [1] | outcome [2] | Potency [3] | outcome [4] | outcome [5] | outcome [6] | Potency [7] | max response [8] 18.2% and -13.7%

COc1cc(C(=O)OCCCN2CCCN(CCCOC(=O)c3cc(OC)c(OC)c(OC)c3)CC2)cc(OC)c1OC
inactive: Potency [1] | outcome [2] | Potency [3] | outcome [4] | outcome [5] | outcome [6] | Potency [7] | max response [8] -8.17% and 18.7%

CC(C)(C)NCC(O)c1cc(O)cc(O)c1 (stereo unspecified)
inactive: Potency [1] | outcome [2] | Potency [3] | outcome [4] | outcome [5] | outcome [6] | Potency [7] | max response [8] -9.6% and 12.9%

CCN(CC)CCNC(=O)c1cc(S(C)(=O)=O)ccc1OC
inactive: Potency [1] | outcome [2] | Potency [3] | outcome [4] | outcome [5] | outcome [6] | Potency [7] | max response [8] -4.07%

CCCN(CCC)CCc1cccc2c1CC(=O)N2
inactive: Potency [1] | outcome [2] | Potency [3] | outcome [4] | outcome [5] | outcome [6] | Potency [7] | max response [8] 3.57% and 20.6%

C[N+](C)(C)CCOC(N)=O
inactive: Potency [1] | outcome [2] | Potency [3] | outcome [4] | outcome [5] | outcome [6] | Potency [7] | max response [8] 20.5% and 14.2%

COCCOC(=O)C1=C(C)NC(C)=C(C(=O)OC(C)C)C1c1cccc([N+](=O)[O-])c1 (stereo unspecified)
active: Potency [3] 2060 nM
inactive: Potency [1] | outcome [2] | outcome [4] | outcome [5] | outcome [6] | Potency [7] | max response [8] 18.6% and 13.2%

CN(C(=O)CCCOc1ccc2[nH]c(=O)ccc2c1)C1CCCCC1
inactive: Potency [1] | outcome [2] | Potency [3] | outcome [4] | outcome [5] | outcome [6] | Potency [7] | max response [8] -2.24% and 11%

CC(C)[N+](C)(CCOC(=O)C1c2ccccc2Oc2ccccc21)C(C)C
inactive: Potency [1] | outcome [2] | Potency [3] | outcome [4] | outcome [5] | outcome [6] | Potency [7] | max response [8] -5.05% and 11.3%

C[N+](C)(C)CCOC(=O)CCC(=O)OCC[N+](C)(C)C
inactive: Potency [1] | outcome [2] | Potency [3] | outcome [4] | outcome [5] | outcome [6] | Potency [7] | max response [8] 0.123% and 29.2%
